Experimental findings from PubChem BioAssay (NCI) are described below.

Compounds without any hit were thinned out: in the full panel of roughly 83,000, 20% have a hit.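 Note: values are percent growth. 100 is the growth of untreated cells, values between 100 and 0 indicate rising inhibition; between -100 and 0 indicates cell death.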 Unmarked numbers belong to inactive results. Active and inactive are the calls of the source. How the source made its calls: active means growth percent below 10; inactive means the rest.

Some test systems named below: T-47D breast; BT-549 breast; MDA-MB-435 melanoma; SW-620 colon; MCF7 breast; HCT-116 colon; HCC-2998 colon; KM12 colon.
Test in all cases: NCI-60 one-dose screen, 48 h (100 = growth as untreated, 0 = no growth, -100 = all killed)
Common to all, as to conditions: 10 µM unless noted

Take `C/C(=N\NC(=O)Nc1ccccc1)c1nnn(-c2ccc([N+](=O)[O-])cc2)c1C`: the growth with T-47D breast is 98.2%; in the assay on BT-549 breast, 111%; in the assay with MDA-MB-435 melanoma it was 104%; in the assay with SW-620 colon it was 104%; in the assay with MCF7 breast it was 97.9%; in the assay with HCT-116 colon, 99.5%. In addition, the figures for the growth in the assay with HCC-2998 colon and in the assay on KM12 colon were 106% and 101%, respectively.

Consider `CN(C)c1ccc(-c2cc(-c3c[nH]c4ccccc34)nc(N)c2C#N)cc1`, for which the growth was 39.9% with T-47D breast; 27.8% with BT-549 breast; 13.6% in the assay on MDA-MB-435 melanoma; 21.4% in the assay on SW-620 colon; 28% with MCF7 breast; 14.5% in the assay on HCT-116 colon. The growth in the assay with HCC-2998 colon is 49.7%; in the assay with KM12 colon, 18.2%.

Turning to `Cc1ccc(S(=O)(=O)NCCCNc2nccc(-c3[nH]c(-c4ccccc4)nc3-c3ccc(F)c(O)c3)n2)cc1`, the growth is 71.1% in the assay with T-47D breast; 93.1% with BT-549 breast; 17.6% in the assay with MDA-MB-435 melanoma; 115% with SW-620 colon; 73.5% in the assay with MCF7 breast; 69.6% in the assay on HCT-116 colon. The growth with HCC-2998 colon was 127%; in the assay on KM12 colon it was 83.9%.

Consider `Cc1ccc2c(n1)C(=O)C(Cl)=C(Nc1cccc(C)c1C)C2=O`, for which the growth was -56.7% (active) in the assay with T-47D breast; 44% with BT-549 breast; -86.5% (active) in the assay with MDA-MB-435 melanoma; -9.92% (active) with SW-620 colon; -59.3% (active) in the assay with MCF7 breast; -42.9% (active) in the assay on HCT-116 colon. Further, the growth in the assay with HCC-2998 colon was 51.6%; with KM12 colon, 26.1%.

Consider `CN(C)CCCOc1ccc(C(=C(c2ccccc2)C2CCCC2)c2ccc(OCCCN(C)C)cc2)cc1`, for which the growth in the assay with T-47D breast is -76.6% (active); in the assay on BT-549 breast it was -83.3% (active); with MDA-MB-435 melanoma, -62.8% (active); in the assay on SW-620 colon, -34.2% (active); in the assay on MCF7 breast, -65.8% (active); in the assay on HCT-116 colon, -44.7% (active). Moreover, the growth was -83.9% (active) with HCC-2998 colon and -96.9% (active) with KM12 colon.

`Cc1ccc(/C=N/Nc2nc(Nc3ccccc3)nc(Nc3ccc(S(N)(=O)=O)cc3)n2)cc1`: the growth in the assay with T-47D breast is 54.5%; in the assay with BT-549 breast it was 76.5%; in the assay on MDA-MB-435 melanoma, 69.4%; in the assay with SW-620 colon, 92.3%; in the assay with MCF7 breast, 26.5%; with HCT-116 colon, 51.3%. The growth with HCC-2998 colon was 74.1%; with KM12 colon, 66%.

Turning to `O=c1c2cc(-c3ccc(F)cc3F)ccc2n(O)c(=O)n1-c1cccc(C(F)(F)F)c1`, the growth is -15.9% (active) in the assay on T-47D breast; -3.54% (active) in the assay on BT-549 breast; 1.71% (active) with MDA-MB-435 melanoma; 16.3% with SW-620 colon; 1.33% (active) in the assay with MCF7 breast; 1.93% (active) in the assay on HCT-116 colon. In addition, the growth is 9.79% (active) in the assay on HCC-2998 colon and 7.94% (active) in the assay on KM12 colon.

In the case of `CC(=O)Nc1ccccc1-c1nc2ccccc2s1`, the growth in the assay on T-47D breast was 99.3%; in the assay with BT-549 breast it was 102%; in the assay on MDA-MB-435 melanoma it was 98.8%; in the assay on SW-620 colon it was 107%; with MCF7 breast it was 97.6%; with HCT-116 colon it was 95.3%. Also, the values for the growth in the assay on HCC-2998 colon and in the assay with KM12 colon were 99.7% and 105%, respectively.

In the case of `O=S(=O)(Oc1ccc(-c2cn3ccsc3n2)cc1)c1cccc(C(F)(F)F)c1`, the growth in the assay on T-47D breast is 103%; in the assay with BT-549 breast, 119%; in the assay on MDA-MB-435 melanoma, 99.5%; in the assay on SW-620 colon it was 97.4%; with MCF7 breast it was 90.1%; in the assay on HCT-116 colon it was 104%. For the same compound, the growth with HCC-2998 colon is 120%; in the assay on KM12 colon it was 102%.

Take `CC/C(=C(/c1ccc(Cl)cc1)c1ccc(OCCN)cc1)c1ccccc1`: the growth with T-47D breast was 93.1%; with BT-549 breast, 129%; in the assay on MDA-MB-435 melanoma it was 96.7%; in the assay with SW-620 colon it was 16.5%; in the assay with MCF7 breast, 54.9%; with HCT-116 colon it was 56%. Further, the growth in the assay on HCC-2998 colon is 83.7%; in the assay with KM12 colon, 84.7%.

Take `C1=CC(c2nn3c(-c4ccccc4)nnc3s2)=Cc2ccccc2O1`: the growth is 19.7% in the assay on T-47D breast; 77.9% with BT-549 breast; 46.7% in the assay on MDA-MB-435 melanoma; 16.6% with SW-620 colon; 30.7% in the assay with MCF7 breast; 41.1% in the assay with HCT-116 colon. The growth in the assay on HCC-2998 colon is 97%; in the assay with KM12 colon it was 85.5%.

Consider `O=c1c2ccccc2cc2n1CCN=C2c1ccccc1`, for which the growth with T-47D breast was 91.7%; with BT-549 breast, 116%; in the assay with MDA-MB-435 melanoma, 104%; with SW-620 colon it was 96%; in the assay on MCF7 breast, 94.7%; in the assay with HCT-116 colon, 106%. Further, the growth in the assay on HCC-2998 colon is 109%; in the assay with KM12 colon it was 104%.

As for `O=C(/C=C/c1cccc(Br)c1)c1cccc(OCCCCOc2cccc(C(=O)/C=C/c3cccc(Br)c3)c2)c1`, the growth is 104% in the assay on T-47D breast; 117% in the assay on BT-549 breast; 105% in the assay on MDA-MB-435 melanoma; 98.3% in the assay on SW-620 colon; 89.5% with MCF7 breast; 87% in the assay on HCT-116 colon. The growth in the assay with HCC-2998 colon was 118%; in the assay on KM12 colon it was 98.7%.

As to `CCOP(=O)(OCC)OC[C@]12CC[C@@H](C)[C@H](C)C1C1=CC[C@@H]3[C@@]4(C)CCCNC(C)(C)[C@@H]4CC[C@@]3(C)[C@]1(C)CC2` (stereo not given in full), the growth in the assay with T-47D breast was 38.2%; in the assay on BT-549 breast it was 71.7%; in the assay with MDA-MB-435 melanoma, 28.4%; with SW-620 colon, -54.7% (active); with MCF7 breast it was -59.8% (active); in the assay with HCT-116 colon, -84.5% (active). Further, the growth is -55.1% (active) in the assay with HCC-2998 colon and 18.2% with KM12 colon.

`CC(=O)Nc1nc(C)c(-c2csc(Nc3ccccc3)n2)s1`: the growth with T-47D breast is 7.07% (active); with BT-549 breast it was 18.1%; in the assay with MDA-MB-435 melanoma, 43.3%; in the assay on SW-620 colon, 57.8%; with MCF7 breast it was 12.3%; with HCT-116 colon it was 19.7%. For the same compound, the growth was 52.3% with HCC-2998 colon and 41.1% with KM12 colon.
